Rows were chosen to be rich in hits. Some 19% of all compounds tested hit in one or more screens of this group.
IL1B secr inh = inhibitors of inflammasome signaling (IL-1 beta secretion) | AID 743279 | 360,000 compounds, 4.7% hits | activity change, % at 57.5 µM | THP-1 LPS/ATP IL-1B secretion, AlphaLISA, 16 h; hits give low values; in the data active means activity change below about -50%; inconclusive means mostly about -30% to -49%
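THP-1 cells pretreated 1 hr with compounds (up to 57.5 uM final), then stimulated with LPS (250 ng/mL final) plus ATP (1.25 mM final); secreted IL-1B measured by AlphaLISA after 16 hr, decreased signal indicating inhibition.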
HT1080NT lethal = kills 2HG-producing HT-1080-NT fibrosarcoma cells; Potency, µM (titrated, usually from 46.1 µM), actives largely listed as cytotoxic; AID 686970; 360,000 compounds, 1.6% hits; HT-1080-NT fibrosarcoma viability, CellTiter-Glo ATP luminescence, 48 h;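 further: NT is the 2HG producing partner of a matched IDH1 knockdown line; nearly all actives have a fitted effect of over 55% in size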
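750 cells/well, RPMI + 5% FBS; 2 h settle, compound pin-transfer, 48 h at 37 degrees C. CellTiter-Glo 10 min RT, luminescence. Normalized to DMSO and media-only wells.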
TDP1 cell noCPT = qHTS for Inhibitors of human tyrosyl-DNA phosphodiesterase 1 (TDP1): qHTS in cells in absence of CPT. AID 686978, 2013. DT40 Tdp1-/- hTDP1 cells, no CPT, ATP luminescence, 48 h. Potency, µM (doses to about 46.2 µM), hits mostly inhibitors. 420,000 compounds, 15% hits; further: nearly all actives have a fitted effect of over 55% in size
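Growth of hTDP1-complemented DT40 Tdp1-knockout cells is measured by ATP luminescence after at least 48 hr compound exposure at 37 °C, with DMSO substituting for the 20 nM CPT used in the parallel screen.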
HT1080 IDH1KD tx = HT-1080 IDH1 knockdown cell toxicity (counter line); 360,000 compounds, 2% hits; HT-1080 IDH1 knockdown viability, ATP luminescence, 48 h; AID 686971; Potency, µM (doses to about 46.1 µM), most hits filed as cytotoxic
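Luminescent ATP read-out (CellTiter-Glo, 10 min at room temperature) after 48 h compound exposure at 37 °C gave viability of IDH1-knockdown HT-1080 cells. Activity was normalised to DMSO and cell-free wells, then fitted as concentration-response curves.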
TDP1 cell CPT = DT40-hTDP1 cell growth loss with CPT | 420,000 compounds, 12% hits | chicken DT40 Tdp1-/-;hTDP1 cells + 20 nM CPT, ATP luminescence, 48 h | Potency, µM (series often up to 46.2 µM), usual class: inhibitors; further: nearly all actives have a fitted effect of over 55% in size
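Chicken DT40 Tdp1-/- cells stably complemented with human TDP1 were seeded at 400 cells/well in medium containing 20 nM camptothecin, exposed to pin-transferred compounds, and grown at 37 °C for at least 48 hr. Viability was read as ATP luminescence.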
Large screens that a line does not name were inactive. Unless noted, the call rests on the fitted dose curve; in most records, active means well fitted curve in the direction sought with a large enough effect; inconclusive means small, poorly fitted or top-dose-only effect, or another doubt; inactive means no such curve, though single readings can be large; an effect the other way counts as inactive or inconclusive.

CCOC(=O)CC(N)c1cccc([N+](=O)[O-])c1 (centres undefined)	none
Cc1c(CC(=O)NCCCC(=O)O)c(=O)oc2cc3c(cc12)CCC(C)(C)O3	HT1080NT lethal inconclusive, TDP1 cell noCPT inconclusive, TDP1 cell CPT inconclusive
C[C@@H]1C(c2ccc(F)cc2)=NN(c2ccccc2)[C@H]1C(=O)N1CCOC1=O	none
COc1ccc(NC(=O)Cn2nnc(C(=O)NCc3ccccc3)c2N)c(OC)c1	HT1080NT lethal inconclusive, TDP1 cell noCPT 13µM, HT1080 IDH1KD tx inconclusive, TDP1 cell CPT inconclusive
C=CCn1c(C)cc(C(=O)COc2nncc3ccccc23)c1C	TDP1 cell noCPT 7.31µM, TDP1 cell CPT 8.2µM
O=[N+]([O-])c1ccc2nc(Cl)nc(-c3ccccc3)c2c1	TDP1 cell noCPT 7.31µM, TDP1 cell CPT 11.6µM
CC(C)=CCC/C(C)=C/CNC(=O)C[C@H]1C[C@H](C(=O)N2CCCCC2)[C@@]2(CCc3ccccc3)c3[nH]c4cc(CCC(=O)N(C)C)ccc4c3CCN2C1=O	IL1B secr inh -68, TDP1 cell noCPT 8.2µM, TDP1 cell CPT 10µM
OC(c1ccc(F)c(F)c1)c1nc(-c2cnc3ccccc3c2)cs1 (centres undefined)	HT1080NT lethal inconclusive, TDP1 cell noCPT 21µM, TDP1 cell CPT inconclusive
CCC(=O)Nc1ccc(NC(=O)c2ccco2)cc1	none
Cn1c(=O)c2c(nc(Cl)n2CC(=O)NC2(C#N)CCCCC2)n(C)c1=O	TDP1 cell CPT inconclusive
CC(C)(C)OC(=O)N1CCN(c2ccc(NC(=O)Cn3nnc(-c4ccccc4)n3)cc2)CC1	TDP1 cell noCPT 23.1µM, TDP1 cell CPT inconclusive
O=C(CSc1cccc[n+]1[O-])Nc1cc(S(=O)(=O)N2CCOCC2)ccc1N1CCOCC1	none
O=C(Nc1ccc2c(c1)OCO2)c1ccc2c(c1)OCO2	TDP1 cell noCPT inconclusive, TDP1 cell CPT inconclusive
CCC(CO)Oc1cc(NCc2ccccc2C(F)(F)F)c2ncn(C(C)C)c2c1 (centres undefined)	TDP1 cell noCPT 16µM, TDP1 cell CPT 23µM
C[C@]12CCC[C@H](O1)c1c(cc3c(c1O)C(=O)c1c(O)cc(O)cc1C3=O)O2	TDP1 cell noCPT inconclusive, TDP1 cell CPT inconclusive
CC(=O)OC/C=C(\C)CC/C=C(\C)CC/C=C(\C)CC/C=C(\C)CC/C=C(\C)CC/C=C(\C)CC/C=C(\C)CC/C=C(\C)CCC=C(C)C	none (no result: IL1B secr inh, HT1080NT lethal, HT1080 IDH1KD tx)
COc1ccc(C(=O)N2CCCCC2CCN2CCCCC2)cc1 (centres undefined)	none (no result: IL1B secr inh, HT1080NT lethal, HT1080 IDH1KD tx)
S=C(NC1CCCCCC1)NC1CCCC1	TDP1 cell noCPT inconclusive, TDP1 cell CPT inconclusive
CN(Cc1ccccc1)C(=O)c1cccc(NC(=O)Cc2ccc(NC(=O)C3CCCN(C(=O)C4CCCC4)C3)cc2)c1 (centres undefined)	TDP1 cell noCPT inconclusive, TDP1 cell CPT inconclusive
CC(C)NC(=O)C1(C)CCN1C(=O)C1(c2ccccc2)CC1 (centres undefined)	TDP1 cell CPT inconclusive
Cc1cccc(CNC(=O)CCCN2C(=O)CCn3nc(-c4cccn4C)cc32)c1	none (no result: IL1B secr inh, HT1080NT lethal, HT1080 IDH1KD tx)
CC(=O)Nc1ccc(NC(=O)C2CCN(c3c(NC(C)=O)c(C)nn3-c3ccccc3)CC2)cc1	none (no result: IL1B secr inh, HT1080NT lethal, HT1080 IDH1KD tx)
c1ccc(-c2cc3c(N4CCN(c5ccccc5)CC4)ncnc3s2)cc1	TDP1 cell noCPT 18µM, TDP1 cell CPT inconclusive
Fc1ccc(N2CCN(c3nc4ccccc4c4nc(-c5ccccc5)nn34)CC2)cc1	TDP1 cell CPT inconclusive (no result: IL1B secr inh, HT1080NT lethal, HT1080 IDH1KD tx)
Cc1c(CCC(=O)O)c(=O)oc2cc(OCc3ccccc3F)ccc12	none
Cc1cc(C)c(Cn2c(=O)[nH][nH]c2=O)cc1Cn1c(=O)[nH][nH]c1=O	none
CCN1CCN(c2ncc(C(=O)Nc3ccccc3C(=O)OC)c3ccccc23)CC1	IL1B secr inh inconclusive, HT1080NT lethal 20.6µM, TDP1 cell noCPT 16.4µM, HT1080 IDH1KD tx inconclusive, TDP1 cell CPT 23.1µM
CCOc1ccc2c(c1)sc(N)[n+]2Cc1cc(C)cc2cccnc12	IL1B secr inh -92, HT1080NT lethal 6.5µM, TDP1 cell noCPT 1µM, HT1080 IDH1KD tx 3.3µM, TDP1 cell CPT 1µM
CS/C(N)=N/N=C/c1cc(Br)cc(Br)c1O	TDP1 cell noCPT 16µM, TDP1 cell CPT inconclusive
COc1ccc(OC)c(NC(=O)c2cc3c(cc2Cl)N2CCCCCC2=NS3(=O)=O)c1	TDP1 cell noCPT 16.4µM, TDP1 cell CPT inconclusive
Cc1cc(S(=O)(=O)Nc2ccc(N3CCOCC3)cc2)ccc1Br	TDP1 cell noCPT inconclusive
NC(Cc1ccc(C(F)(F)F)cc1)c1csc(NC(=O)Nc2ccccc2Oc2ccccc2)n1 (centres undefined)	IL1B secr inh -59.8, HT1080NT lethal inconclusive, TDP1 cell noCPT 18.4µM, TDP1 cell CPT inconclusive
CCOc1cc(NC(=S)NCC(C)C)c(OCC)cc1NC(=O)c1ccco1	TDP1 cell noCPT inconclusive, TDP1 cell CPT 15µM
COc1ccc(Cn2c(C)nc3c(c(=O)c4ccccc4n3C)c2=O)cc1	TDP1 cell noCPT inconclusive
CCN1C(=O)/C(=C2/Sc3ccc(OC)cc3N2C)SC1=Nc1cccc(O)c1	TDP1 cell noCPT 16µM, TDP1 cell CPT 5.8µM
COc1ccc(CC(=O)Oc2ccc(F)cc2)cc1	none
CC1(C(=O)Nc2ccc3c(c2)OCCO3)CN(S(C)(=O)=O)CC(=O)N1Cc1cccs1 (centres undefined)	HT1080NT lethal inconclusive
CCNC(=O)/C(C#N)=C/c1c(N2CCOCC2)nc2ccccn2c1=O	none
COc1ccc(N2CCN(C(=O)c3ccc(C)c(Cl)c3)CC2)cc1	TDP1 cell noCPT 18µM, TDP1 cell CPT inconclusive
COC(=O)C1=C(C)N(Cc2ccccc2)C(=O)/C1=C\c1ccco1	TDP1 cell noCPT 18.4µM, TDP1 cell CPT inconclusive
Cn1cccc1/C=N/n1c(-c2ccc(C(C)(C)C)cc2)n[nH]c1=S	HT1080NT lethal inconclusive, TDP1 cell noCPT 8.2µM, TDP1 cell CPT 8.2µM
COc1ccccc1NC(C)=O	none
Cc1cccc(C)c1OCc1nc2ccccc2c(=O)n1/N=C/c1ccc(OCC(=O)O)cc1	TDP1 cell noCPT inconclusive
COc1cccc(-n2nnc3c(=O)n(Cc4cccc(F)c4)cnc32)c1	IL1B secr inh -54.9, TDP1 cell CPT inconclusive
C[C@@H]1C/C=C/C=C/C=C/C=C/[C@H](O[C@@H]2O[C@H](C)[C@@H](O)[C@H](N)[C@@H]2O)C[C@@H]2O[C@](O)(C[C@@H](O)C[C@H]3O[C@@H]3/C=C/C(=O)O1)C[C@H](O)[C@H]2C(=O)O	none (no result: IL1B secr inh, HT1080NT lethal, HT1080 IDH1KD tx)
CCOC(=O)c1[nH]c2c(c1Cc1ccccc1OC)C(=O)CC(c1ccc(OC)cc1)C2 (centres undefined)	TDP1 cell noCPT 23µM, TDP1 cell CPT inconclusive (no result: IL1B secr inh, HT1080NT lethal, HT1080 IDH1KD tx)
CC1CCCCC1NC(=O)c1c(O)nc2ccccn2c1=O (centres undefined)	HT1080NT lethal inconclusive, TDP1 cell noCPT 21µM, TDP1 cell CPT inconclusive
Cc1ccccc1NC(=O)c1cccc(Cn2cc(Br)c([N+](=O)[O-])n2)c1	TDP1 cell noCPT inconclusive, TDP1 cell CPT inconclusive
COCCCn1c(SCC(=O)Nc2ccc(F)cc2)nc2c(sc3ccccc32)c1=O	TDP1 cell noCPT 5.8µM, TDP1 cell CPT 15µM (no result: IL1B secr inh, HT1080NT lethal, HT1080 IDH1KD tx)
